According to publication PMC7862700, “An all-to-all approach to the identification of sequence-specific readers for epigenetic DNA modifications on cytosine”:

Assays:
Test in all cases: DAPPL (digital affinity profiling via proximity ligation, sequencing); 10 mM Tris-HCl pH 7.5, 50 mM NaCl, 1 mM DTT, 4% glycerol, room temperature, 30 min; GST-TFs on glutathione beads, 16-mer random dsDNA library, 0.1% formaldehyde crosslink after washing; high values mean tight binding
Details in all cases: protein: recombinant; tags: N-terminal GST; dsDNA, one strand shown
ERF = target: T1, ERF (Homo sapiens, UniProt P50548 1-548)
T1 sequence: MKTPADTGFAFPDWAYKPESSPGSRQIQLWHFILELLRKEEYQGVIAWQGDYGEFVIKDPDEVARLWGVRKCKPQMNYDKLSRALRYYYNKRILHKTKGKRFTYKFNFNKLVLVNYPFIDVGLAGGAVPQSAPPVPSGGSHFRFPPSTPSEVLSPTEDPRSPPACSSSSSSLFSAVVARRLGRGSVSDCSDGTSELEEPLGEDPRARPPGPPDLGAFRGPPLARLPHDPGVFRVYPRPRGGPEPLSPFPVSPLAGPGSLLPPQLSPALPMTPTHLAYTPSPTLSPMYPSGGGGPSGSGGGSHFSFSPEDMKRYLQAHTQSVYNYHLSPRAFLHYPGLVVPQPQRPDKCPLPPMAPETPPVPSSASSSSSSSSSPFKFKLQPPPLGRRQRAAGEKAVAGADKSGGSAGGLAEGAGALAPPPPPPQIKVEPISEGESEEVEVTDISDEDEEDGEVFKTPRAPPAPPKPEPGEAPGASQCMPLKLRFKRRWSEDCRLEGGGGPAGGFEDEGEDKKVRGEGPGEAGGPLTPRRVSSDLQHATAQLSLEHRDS
Summary of the method: (§1)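 Human transcription factors were made in yeast as GST fusions, captured on glutathione beads and barcoded with DNA. With a tag-only sample included, the pool was incubated with 200 nmole of a random double-stranded 16-mer DNA library in Tris/NaCl/DTT/glycerol buffer at room temperature for 30 min, then crosslinked with 0.1% formaldehyde after washing, ligated by proximity, amplified and sequenced. For binding signal, each hexamer's read frequency for a factor is divided by its frequency for the tag-only sample.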

ETV3L = target: T2, ETV3L (Homo sapiens, UniProt Q6ZN32 1-361)
T2 sequence: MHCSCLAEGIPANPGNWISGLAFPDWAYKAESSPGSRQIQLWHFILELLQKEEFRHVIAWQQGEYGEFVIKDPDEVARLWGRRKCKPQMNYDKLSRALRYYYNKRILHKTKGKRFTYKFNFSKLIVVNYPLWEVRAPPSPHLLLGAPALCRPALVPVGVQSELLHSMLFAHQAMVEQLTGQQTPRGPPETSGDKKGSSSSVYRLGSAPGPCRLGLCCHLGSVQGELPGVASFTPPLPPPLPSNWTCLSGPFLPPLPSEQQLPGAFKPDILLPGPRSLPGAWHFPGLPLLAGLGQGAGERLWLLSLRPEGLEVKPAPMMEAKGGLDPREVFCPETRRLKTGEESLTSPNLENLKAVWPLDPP
Summary of the method: as §1

ETS2 = target: T3, ETS2 (Homo sapiens, UniProt P15036 1-469)
T3 sequence: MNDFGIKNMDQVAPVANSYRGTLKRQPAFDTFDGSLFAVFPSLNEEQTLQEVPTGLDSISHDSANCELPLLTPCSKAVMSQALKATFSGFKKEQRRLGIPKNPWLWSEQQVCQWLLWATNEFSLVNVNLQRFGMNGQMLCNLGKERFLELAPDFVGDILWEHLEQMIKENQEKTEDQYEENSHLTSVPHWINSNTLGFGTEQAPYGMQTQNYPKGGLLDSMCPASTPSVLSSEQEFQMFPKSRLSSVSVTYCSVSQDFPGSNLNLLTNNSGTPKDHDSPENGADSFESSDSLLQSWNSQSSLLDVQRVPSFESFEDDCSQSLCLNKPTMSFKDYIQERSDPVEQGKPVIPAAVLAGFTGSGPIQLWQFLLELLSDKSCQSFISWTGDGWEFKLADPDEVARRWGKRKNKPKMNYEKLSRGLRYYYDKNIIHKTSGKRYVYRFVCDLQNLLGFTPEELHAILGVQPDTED
Summary of the method: as §1

SPDEF = target: T4, SPDEF (Homo sapiens, UniProt O95238 1-335)
T4 sequence: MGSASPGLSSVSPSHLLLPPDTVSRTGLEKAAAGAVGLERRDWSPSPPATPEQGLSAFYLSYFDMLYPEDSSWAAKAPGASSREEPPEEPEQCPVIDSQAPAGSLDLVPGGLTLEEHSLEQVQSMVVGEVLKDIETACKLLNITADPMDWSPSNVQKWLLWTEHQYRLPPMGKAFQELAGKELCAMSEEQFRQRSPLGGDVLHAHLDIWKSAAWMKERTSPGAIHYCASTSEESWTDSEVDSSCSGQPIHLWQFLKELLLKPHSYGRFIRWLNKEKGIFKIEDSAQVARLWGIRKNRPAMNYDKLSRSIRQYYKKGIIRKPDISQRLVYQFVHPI
Summary of the method: as §1

ETV7 = target: T5, ETV7 (Homo sapiens, UniProt Q9Y603 1-341)
T5 sequence: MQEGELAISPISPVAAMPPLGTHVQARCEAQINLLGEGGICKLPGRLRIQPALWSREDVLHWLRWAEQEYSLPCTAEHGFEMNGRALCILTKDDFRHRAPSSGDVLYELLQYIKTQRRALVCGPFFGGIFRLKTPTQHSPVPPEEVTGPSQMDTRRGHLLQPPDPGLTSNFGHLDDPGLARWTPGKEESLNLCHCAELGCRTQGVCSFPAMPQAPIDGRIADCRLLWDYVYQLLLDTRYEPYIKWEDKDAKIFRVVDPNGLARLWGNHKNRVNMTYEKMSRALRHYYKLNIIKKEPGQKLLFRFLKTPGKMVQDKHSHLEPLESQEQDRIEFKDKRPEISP
Summary of the method: as §1

ELF5 = target: T6, ELF5 (Homo sapiens, UniProt Q9UKW6-2 1-255)
T6 sequence: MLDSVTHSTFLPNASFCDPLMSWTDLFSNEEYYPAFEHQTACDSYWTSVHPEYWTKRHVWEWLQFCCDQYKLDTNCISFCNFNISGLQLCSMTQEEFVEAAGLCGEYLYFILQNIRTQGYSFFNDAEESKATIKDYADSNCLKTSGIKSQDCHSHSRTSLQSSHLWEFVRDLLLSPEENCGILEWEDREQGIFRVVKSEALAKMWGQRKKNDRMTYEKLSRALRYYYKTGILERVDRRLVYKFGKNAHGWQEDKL
Summary of the method: as §1

ETV3 = target: T7, ETV3 (Homo sapiens, UniProt P41162-2 1-143)
T7 sequence: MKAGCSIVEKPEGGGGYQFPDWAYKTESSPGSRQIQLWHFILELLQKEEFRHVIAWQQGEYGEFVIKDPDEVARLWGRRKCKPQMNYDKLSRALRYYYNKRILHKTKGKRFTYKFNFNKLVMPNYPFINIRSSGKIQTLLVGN
Summary of the method: as §1

ETV6 = ETV6 (Homo sapiens, UniProt P41212 1-452)
Sequence of ETV6 (P41212 whole entry): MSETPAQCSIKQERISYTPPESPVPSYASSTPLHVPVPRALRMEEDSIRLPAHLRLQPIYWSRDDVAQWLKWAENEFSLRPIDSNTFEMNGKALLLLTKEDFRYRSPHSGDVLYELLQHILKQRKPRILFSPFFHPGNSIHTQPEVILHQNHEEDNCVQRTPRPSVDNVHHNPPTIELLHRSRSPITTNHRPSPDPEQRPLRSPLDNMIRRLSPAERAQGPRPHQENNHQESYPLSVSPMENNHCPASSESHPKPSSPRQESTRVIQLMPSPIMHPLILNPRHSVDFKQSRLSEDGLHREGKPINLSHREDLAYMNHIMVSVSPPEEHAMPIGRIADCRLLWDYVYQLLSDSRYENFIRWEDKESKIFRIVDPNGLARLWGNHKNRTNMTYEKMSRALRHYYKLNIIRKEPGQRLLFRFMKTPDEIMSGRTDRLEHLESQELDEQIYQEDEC
Summary of the method: as §1

Sequence	binding signal (ERF)	binding signal (ETV3L)	binding signal (ETS2)	binding signal (SPDEF)	binding signal (ETV7)	binding signal (ELF5)	binding signal (ETV3)	binding signal (ETV6)
TAAACG	1.11 fold enrichment (6-mer frequency, TF over GST control)	1.07 fold enrichment (6-mer frequency, TF over GST control)	1.16 fold enrichment (6-mer frequency, TF over GST control)	1.11 fold enrichment (6-mer frequency, TF over GST control)	1.1 fold enrichment (6-mer frequency, TF over GST control)	1.1 fold enrichment (6-mer frequency, TF over GST control)	1.15 fold enrichment (6-mer frequency, TF over GST control)	1.14 fold enrichment (6-mer frequency, TF over GST control)
CTAATA	1.27 fold enrichment (6-mer frequency, TF over GST control)	1.2 fold enrichment (6-mer frequency, TF over GST control)	1.18 fold enrichment (6-mer frequency, TF over GST control)	1.25 fold enrichment (6-mer frequency, TF over GST control)	1.24 fold enrichment (6-mer frequency, TF over GST control)	1.08 fold enrichment (6-mer frequency, TF over GST control)	1.06 fold enrichment (6-mer frequency, TF over GST control)	1.13 fold enrichment (6-mer frequency, TF over GST control)
TTCGTT	1.37 fold enrichment (6-mer frequency, TF over GST control)	1.37 fold enrichment (6-mer frequency, TF over GST control)	1.3 fold enrichment (6-mer frequency, TF over GST control)	1.39 fold enrichment (6-mer frequency, TF over GST control)	1.55 fold enrichment (6-mer frequency, TF over GST control)	1.32 fold enrichment (6-mer frequency, TF over GST control)	1.3 fold enrichment (6-mer frequency, TF over GST control)	1.29 fold enrichment (6-mer frequency, TF over GST control)
AATAAA	1.29 fold enrichment (6-mer frequency, TF over GST control)	1.29 fold enrichment (6-mer frequency, TF over GST control)	1.31 fold enrichment (6-mer frequency, TF over GST control)	1.22 fold enrichment (6-mer frequency, TF over GST control)	1.24 fold enrichment (6-mer frequency, TF over GST control)	1.2 fold enrichment (6-mer frequency, TF over GST control)	1.18 fold enrichment (6-mer frequency, TF over GST control)	1.34 fold enrichment (6-mer frequency, TF over GST control)
TAATAC	1.14 fold enrichment (6-mer frequency, TF over GST control)	1.1 fold enrichment (6-mer frequency, TF over GST control)	1.12 fold enrichment (6-mer frequency, TF over GST control)	1.12 fold enrichment (6-mer frequency, TF over GST control)	1.11 fold enrichment (6-mer frequency, TF over GST control)	1.09 fold enrichment (6-mer frequency, TF over GST control)	1.03 fold enrichment (6-mer frequency, TF over GST control)	1.12 fold enrichment (6-mer frequency, TF over GST control)
CCTAAT	1.24 fold enrichment (6-mer frequency, TF over GST control)	1.33 fold enrichment (6-mer frequency, TF over GST control)	1.33 fold enrichment (6-mer frequency, TF over GST control)	1.36 fold enrichment (6-mer frequency, TF over GST control)	1.31 fold enrichment (6-mer frequency, TF over GST control)	1.25 fold enrichment (6-mer frequency, TF over GST control)	1.22 fold enrichment (6-mer frequency, TF over GST control)	1.31 fold enrichment (6-mer frequency, TF over GST control)
TGCTAA	1.13 fold enrichment (6-mer frequency, TF over GST control)	1.25 fold enrichment (6-mer frequency, TF over GST control)	1.34 fold enrichment (6-mer frequency, TF over GST control)	1.32 fold enrichment (6-mer frequency, TF over GST control)	1.28 fold enrichment (6-mer frequency, TF over GST control)	1.25 fold enrichment (6-mer frequency, TF over GST control)	1.22 fold enrichment (6-mer frequency, TF over GST control)	1.29 fold enrichment (6-mer frequency, TF over GST control)
CCGCAT	1.46 fold enrichment (6-mer frequency, TF over GST control)	1.6 fold enrichment (6-mer frequency, TF over GST control)	1.56 fold enrichment (6-mer frequency, TF over GST control)	1.64 fold enrichment (6-mer frequency, TF over GST control)	1.44 fold enrichment (6-mer frequency, TF over GST control)	1.75 fold enrichment (6-mer frequency, TF over GST control)	1.57 fold enrichment (6-mer frequency, TF over GST control)	1.59 fold enrichment (6-mer frequency, TF over GST control)
TGTCTT	1.28 fold enrichment (6-mer frequency, TF over GST control)	1.32 fold enrichment (6-mer frequency, TF over GST control)	1.28 fold enrichment (6-mer frequency, TF over GST control)	1.28 fold enrichment (6-mer frequency, TF over GST control)	1.25 fold enrichment (6-mer frequency, TF over GST control)	1.39 fold enrichment (6-mer frequency, TF over GST control)	1.38 fold enrichment (6-mer frequency, TF over GST control)	1.16 fold enrichment (6-mer frequency, TF over GST control)
CTTTAT	1.08 fold enrichment (6-mer frequency, TF over GST control)	1.22 fold enrichment (6-mer frequency, TF over GST control)	1.29 fold enrichment (6-mer frequency, TF over GST control)	1.14 fold enrichment (6-mer frequency, TF over GST control)	1.31 fold enrichment (6-mer frequency, TF over GST control)	1.13 fold enrichment (6-mer frequency, TF over GST control)	1.19 fold enrichment (6-mer frequency, TF over GST control)	1.23 fold enrichment (6-mer frequency, TF over GST control)
TTTTGT	1.33 fold enrichment (6-mer frequency, TF over GST control)	1.34 fold enrichment (6-mer frequency, TF over GST control)	1.29 fold enrichment (6-mer frequency, TF over GST control)	1.35 fold enrichment (6-mer frequency, TF over GST control)	1.22 fold enrichment (6-mer frequency, TF over GST control)	1.33 fold enrichment (6-mer frequency, TF over GST control)	1.34 fold enrichment (6-mer frequency, TF over GST control)	1.24 fold enrichment (6-mer frequency, TF over GST control)
TCCAAC	1.2 fold enrichment (6-mer frequency, TF over GST control)	1.18 fold enrichment (6-mer frequency, TF over GST control)	1.25 fold enrichment (6-mer frequency, TF over GST control)	1.28 fold enrichment (6-mer frequency, TF over GST control)	1.32 fold enrichment (6-mer frequency, TF over GST control)	1.12 fold enrichment (6-mer frequency, TF over GST control)	1.2 fold enrichment (6-mer frequency, TF over GST control)	1.14 fold enrichment (6-mer frequency, TF over GST control)
